Compounds with a hit are over-represented: about 7.4% of the library has one in this group of screens.
FLuc modulator: qHTS profiling assay for firefly luciferase inhibitor/activator using purifed enzyme and Km concentrations of substrates (counterscreen for miR-21 project). Luciferin 4-monooxygenase (Photinus pyralis), P08659. purified FLuc, Km substrates, luminescence inhibition. Potency, µM (titrated, usually from 57.5 µM), for the others: at the top dose activity change, negative = inhibition, most hits filed as inhibitors. hit rate 6.9% among 360,000. AID 588342, 2011;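 further: plate controls were vehicle for no effect and reference inhibitor for full effect; nearly all actives have a fitted effect of over 55% in size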
Target sequence (P08659 whole entry, looked up): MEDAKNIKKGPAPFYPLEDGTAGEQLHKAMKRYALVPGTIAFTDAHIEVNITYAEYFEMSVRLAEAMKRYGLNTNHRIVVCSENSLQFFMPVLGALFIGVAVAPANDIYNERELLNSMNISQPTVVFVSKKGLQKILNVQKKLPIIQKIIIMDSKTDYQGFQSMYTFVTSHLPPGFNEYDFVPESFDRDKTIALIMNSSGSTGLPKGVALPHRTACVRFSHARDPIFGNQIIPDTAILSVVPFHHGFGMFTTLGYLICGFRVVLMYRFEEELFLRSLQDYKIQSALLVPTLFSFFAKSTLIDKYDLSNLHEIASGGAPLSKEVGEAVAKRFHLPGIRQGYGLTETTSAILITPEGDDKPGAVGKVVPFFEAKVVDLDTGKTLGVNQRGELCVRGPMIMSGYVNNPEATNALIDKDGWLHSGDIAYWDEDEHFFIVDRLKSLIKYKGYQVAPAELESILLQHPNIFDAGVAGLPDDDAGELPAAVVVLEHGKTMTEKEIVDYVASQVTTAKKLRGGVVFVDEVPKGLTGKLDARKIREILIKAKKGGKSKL
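Biochemical qHTS of compounds, final roughly 60 µM downward over six points, against 10 nM purified firefly luciferase using Km concentrations of substrates (10 uM D-luciferin, 10 uM ATP) in Tris acetate pH 7.5 buffer; luminescence output.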
SMN2 splice enh: qHTS Assay for Enhancers of SMN2 Splice Variant Expression; HEK293 SMN2-luciferase splicing reporter, luminescence, 30-36 h; Potency, µM (series often up to 46.1 µM), without a hit: at the highest dose activity change, positive = activation, actives largely listed as activators; hit rate 2.8% among 210,000; further: % of control where 0% means no effect; nearly all actives have a fitted effect of over 55% in size
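qHTS luciferase splicing reporter: luminescence rises when SMN2 exon 7 is included in transfected HEK293 cells. Compound exposure lasted 30-36 h at 37C, with 4.5 mM final sodium butyrate as control, followed by a ONE-Glo read.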
Rab9 promoter act: qHTS Assay for Rab9 Promoter Activators; Potency, µM (top dose mostly 9.22 µM), without a hit: at the highest dose activation, negative = inhibition, hits mostly activators; Huh7 Rab9 promoter-luciferase reporter, luminescence, 24 h; AID 485297, 2010; hit rate 2.8% among 320,000; further: % of control where 0% means no effect; nearly all actives have a fitted effect of over 60% in size
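Luminescence read-out: Huh7 cells stably expressing Rab9-luciferase, treated 24 h with compound at 37 °C, then lysed with luciferase reagent for 10 min at ambient before reading.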
ELG1 genotox: qHTS screen for small molecules that induce genotoxicity in human embryonic kidney (HEK293T) cells expressing luciferase-tagged ELG1; AID 504466, 2011; Potency, µM (series often up to 46 µM), for the others: at the highest dose activity change, positive = activation, hits mostly activators; HEK293T ELG1-luciferase reporter, luminescence, 16 h; hit rate 1.3% among 330,000; further: % of control where 0% means no effect; nearly all actives have a fitted effect of over 60% in size
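16 hr compound incubation (37 °C, 5% CO2) of HEK293T cells carrying luciferase-tagged ELG1; luciferase then measured by ONE-Glo luminescence after 30 min at RT.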
NPC1 promoter act: qHTS Assay for NPC1 Promoter Activators; hit rate 2.4% among 320,000; Potency, µM (highest dose often 9.22 µM), without a hit: at the top dose activation, actives largely listed as activators; Huh7 NPC1 promoter luciferase reporter, 24 h; further: % of control where 0% means no effect; nearly all actives have a fitted effect of over 60% in size
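In 1536-well qHTS, Huh7 cells harboring an NPC1 promoter–luciferase construct received compound for 24 h; activation was quantified by luminescence following luciferase reagent addition.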
* = called active by the depositor; ? = inconclusive; nt = no result shown; [ ] = another dose, or the depositor's remark. The call rests on the fitted dose curve; in most records, active means well fitted curve in the direction sought with a large enough effect; inconclusive means small, poorly fitted or top-dose-only effect, or another doubt; inactive means no such curve, though single readings can be large; an effect the other way counts as inactive or inconclusive. Potency means the concentration at half of the fitted maximal effect.

SMILES | FLuc modulator | SMN2 splice enh | Rab9 promoter act | ELG1 genotox | NPC1 promoter act
COC(=O)C1=C(O)/C(=C\c2cc(C)n(-c3ccccc3C)c2C)N=C1C | 1.1µM* | -12% | ? | 5% | ?
CCn1c(SCC(=O)Nc2ccccc2)nc2c([nH]c3ccccc32)c1=O | -1% | nt | nt | nt | nt
COC(=O)c1ccc(NC(=O)CC2C(=O)N(c3cccc(F)c3)C(=O)N2CC(C)C)cc1 (stereo not drawn) | 0% | -6% | nt | nt | nt
CCCCn1c(=O)c2oc3ccccc3c2n(CC(=O)Nc2cccc(Cl)c2C)c1=O | -5% | nt | nt | nt | nt
CCc1cccc(C)c1NC(=O)C(CC)Sc1nc2ccncc2[nH]1 (stereo not drawn) | -10% | -15% | nt | nt | nt
CCCn1c(=O)c2sccc2n2c(CCCC(=O)NC3CCCCC3)nnc12 | -1% | nt | nt | nt | nt
Cc1c(/C=N\NC(=O)C2COc3ccccc3O2)c2ccccc2n1C (stereo not drawn) | ? | 15% | -27% | 15% | -9%
NC(N)=Nc1nc(C2COc3ccccc3O2)cs1 (stereo not drawn) | 3.4µM* | 4.5µM* | 1.3µM* | ? | 1.6µM*
CCOc1ccc(CC(=O)NCC(c2cccs2)S(=O)(=O)c2ccc(F)c(C)c2)cc1 (stereo not drawn) | -8% | nt | nt | nt | nt
O=C(O)CCSC1=NCCN1 | nt | -5%[9.22 µM] | nt | nt | nt
CSc1ccc(/C=C/C(=O)c2ccc(O)cc2)cc1 | 3µM* | -3% | ? | ? | 24%
Cn1cnc2cc(NC(=O)c3ccco3)ccc21 | 19µM* | 7.1µM* | ? | 7.3µM* | 2.8µM*
Cc1ccc2onc(CNC(=O)Nc3ccccc3C#N)c2c1 | -11% | nt | nt | nt | nt
Cc1c(C)c2ccc(OCC(=O)Nc3ccccn3)c(C)c2oc1=O | 0.034µM* | nt | -20% | ? | -34%
CC1CCN(C(=O)COC(=O)c2cccc(S(=O)(=O)N(C)c3ccccc3)c2)CC1 | 11µM* | nt | 4% | -1% | -1%
CC1=NN(c2ccccc2)C(=O)/C1=C/c1cc2cc(C)ccc2nc1N1CCCCC1 | ? | ? | ? | 10% | ?
O=C(/C=C/c1ccccc1)NC(=S)Nc1ncccn1 | 17µM* | nt | 0% | 4% | 1%
COc1cccc(-c2nnc(NC(=O)c3cccc(F)c3)o2)c1 | 17µM* | nt | 1% | ? | 0%
COc1cc(OC)cc(-c2cc3ccc(OC)cc3cn2)c1 | 0.27µM* | nt | ? | ? | ?
CCN1C(=O)c2ccc(C(=O)O)cc2C1=O | -1% | 2% | -2% | 1% | -1%
O=C(CSc1nnc(NC(=O)c2ccccc2F)s1)NCC1CCCO1 (stereo not drawn) | 12µM* | nt | ? | ? | ?
COc1ccc(-c2nc3cnc(N(C)C)nc3n(CCc3ccccc3)c2=O)cc1 | nt | 9% | nt | nt | nt
Cc1cc(NC(=O)CCc2nc3cccnc3n2-c2ccccc2)ccc1Br | -8% | -13% | nt | nt | nt
O=C(Nc1ccc(Cl)cc1Cl)c1csc(-c2cccnc2)n1 | ? | nt | ? | 13% | 2.8µM*
Cc1ccc(NC(=O)C(=O)NCc2ccco2)cc1 | -17% | 18µM* | nt | nt | nt
SMILES | FLuc modulator | SMN2 splice enh | Rab9 promoter act | ELG1 genotox | NPC1 promoter act
O=C(CCS(=O)(=O)c1ccccc1)NCCS(=O)(=O)c1ccccc1 | -1% | 8% | 6% | -6% | 6%
CCc1ccc2oc(-c3ccc(OC)cc3)cc(=Nc3cccc(C(=O)O)c3)c2c1 | 5.4µM* | ? | 3.2µM* | 4.1µM* | ?
COc1ccc(Cl)cc1NC(=O)CN(c1cc(C)cc(C)c1)S(=O)(=O)c1c(C)n[nH]c1C | 4% | -17% | nt | nt | nt
O=C(NCCC1=CCCCC1)c1ccc2c(c1)N(Cc1cccc(Cl)c1)C(=O)c1ccccc1S2=O (stereo not drawn) | -9% | nt | nt | nt | nt
Nc1nc(SCC(=O)NCCO)nc2sc3c(c12)CCCC3 | 17µM* | 10% | -2% | 11% | 6%
CCOc1ccc(-c2cn3c(n2)sc2cc(C(=O)NCCCN4CCCCCC4)ccc23)cc1 | -3% | nt | nt | nt | nt
O=C(CSc1ncn(-c2ccccc2)n1)Nc1nncs1 | -7% | 1% | -9% | 0% | 4%
c1ccc2nc(-c3ccc(N4CCOCC4)cc3)ccc2c1 | 0.27µM* | ? | 0.1µM* | ? | 0.25µM*
NCC[C@H](O)C(=O)N[C@H]1C[C@@H](N)[C@@H](O[C@H]2O[C@@H](CN)[C@@H](O)[C@@H](O)[C@@H]2O)[C@@H](O)[C@@H]1O[C@H]1O[C@@H](CO)[C@@H](O)[C@@H](N)[C@@H]1O | nt | -1%[20.6 µM] | nt | nt | nt
COc1ccc(C2CC(c3ccccc3)=NN2c2ccc(S(N)(=O)=O)cc2)cc1 (stereo not drawn) | 9.5µM* | nt | 1% | -2% | -4%
CCn1c(=O)n(CC)c2cc(N3CCCCC3)c(NC(=O)Nc3ccccc3C(F)(F)F)cc21 | 0% | nt | nt | nt | nt
C/C(=N\NC(=O)c1cccc(Br)c1)c1cccc(NC(=O)c2ccc(C)o2)c1 | 17µM* | -1% | 2% | -2% | 0%
Cc1ccc2[nH]c(SCC(=O)N3CCOCC3)nc2c1C | 15µM* | 6.3µM* | 3.5µM* | ? | ?
COCCn1c(-c2cc(OC)c(OC)c(OC)c2)nc2oc3ccccc3c(=O)c2c1=O | 0% | 14µM* | 2% | -9% | -1%
Cc1c(/C=N/NC(=O)c2ccccc2O)c2ccccn2c1C(=O)c1ccc(F)cc1 | 13µM* | -103% | 7% | -17% | -1%
COc1ccc(C(=O)Nc2cccc(-c3ccc(N4CCOCC4)nn3)c2)cc1 | 2.4µM* | nt | 4µM* | 2% | ?
N#C/C(=C\c1ccc(-c2ccccc2Cl)o1)C(=O)Nc1nc2ccccc2s1 | ? | -15% | 0% | 5% | 8%
CN(C)C(=O)OC1=C(c2ccccc2)Sc2ccccc2-n2cccc21 | nt | -16% | nt | nt | nt
CC(=O)c1cccc(NC(=O)CSc2nc3c(=O)n(C)c(=O)n(C)c3n2C)c1 | -2% | nt | nt | nt | nt
CCOc1ccccc1NC(=O)CSc1ncc2c(n1)-c1ccccc1N(CC)S2(=O)=O | 2% | nt | nt | nt | nt
CCOc1ccc(-c2cccc(NS(=O)(=O)c3ccc(Cl)s3)c2)nn1 | 15µM* | nt | nt | nt | nt
O=C(O)/C=C/c1cccc(NC(=O)c2ccc(Cl)cc2)c1 | -4% | nt | -4% | 4% | -4%
CC(=O)NCCNC(=O)c1ccc2c(=O)n(CCc3ccccc3)c(=O)[nH]c2c1 | ? | 12% | nt | nt | nt
COC(=O)CCn1c(C)cc(C(=O)COc2ccccc2C(N)=O)c1C | ? | -32% | -13% | -16% | -20%
Cn1cnc2cc(NCc3ccc(Cl)cc3)ccc21 | 17µM* | nt | 0.89µM* | ? | 2.5µM*
Cc1cc(Nc2ccccc2)n(C(=O)c2ccccc2)n1 | 12µM* | -13% | 28% | ? | 10%
Cc1cc(C)cc(O)c1 | nt | 7% | nt | nt | nt
O=C(CN1C(=O)CCc2cc(Br)ccc21)Nc1ccc(OC(F)(F)F)cc1 | 3% | nt | nt | nt | nt
Cc1ccccc1OCc1nc(-c2ccc(NC(=O)c3ccco3)cc2)no1 | 11µM* | 7.1µM* | ? | ? | ?
COc1ccc(-n2c(=O)c3c(c4cc(OC)ccc4n3C)n(C)c2=O)cc1 | -5% | nt | nt | nt | nt

Assay outcomes: PubChem, National Center for Advancing Translational Sciences (NCATS)
